Measurements as given in the supplement of paper PMC10498489.
The whole screen tested about 2,300 compounds, of which about 330 (14%) showed activity.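 Rule for the calls: active = median modified Z-score above 1.96; inactive = 1.96 or below.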 A selection follows.

The compounds below were run on HepG2 Srxn1-GFP reporter cells (+30 nM CDDO-Me) (assay: Srxn1-GFP intensity median modified Z-score relative to plate median; higher = stronger NRF2 / oxidative stress reporter activation, active = hit call of the paper). Conditions: 10 µM; exposure time: 24h.
Method in brief: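 Each value is the replicate median of a per-plate modified Z-score for GFP intensity in HepG2 Srxn1-GFP BAC reporter cells. The cells (20,000 per well, 96-well plates, three replicate plates) received compound at 10 μM together with an NRF2 activator at 30 nM for 24 h, in ≤0.1% DMSO. Cytoplasmic GFP was quantified per cell from confocal images of formaldehyde-fixed, Hoechst-stained cells, leaving out images with fewer than 100 cells, and scaling used 1.4826 × median absolute deviation.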
`CCCC[C@@H](CC)COC(=O)/C=C/c1ccc(OC)cc1` [euspeclibcmpd2186] was tested, and the “Srxn1-GFP intensity median modified Z-score” value was 1.35 (inactive).
`NC[C@@H]1CC[C@@H](N)[C@@H](O[C@H]2[C@H](O)[C@@H](O[C@H]3O[C@H](CO)[C@@H](O)[C@H](N)[C@H]3O)[C@H](N)C[C@@H]2N)O1` [euspeclibcmpd1045] was tested, and the “Srxn1-GFP intensity median modified Z-score” value was -0.0322 (inactive).
For `COC(=O)/C=C/C(C)=C/C=C/C(C)=C/C=C/C=C(C)/C=C/C=C(C)/C=C/C(=O)O` [euspeclibcmpd2376], the “Srxn1-GFP intensity median modified Z-score” value was -0.19 (inactive).
`COC(=O)N=c1[nH]c2ccc([S+]([O-])c3ccccc3)cc2[nH]1` (stereo not drawn) [euspeclibcmpd738] was tested, and the “Srxn1-GFP intensity median modified Z-score” value was -0.824 (inactive).
With `O=C(O)c1cc(N=Nc2ccc(S(=O)(=O)N=c3cccc[nH]3)cc2)ccc1O` [euspeclibcmpd280] the “Srxn1-GFP intensity median modified Z-score” value was -0.614 (inactive).
For `N=C(N)NCCCC(N)C(=O)O` (configuration not stated) [euspeclibcmpd695], the “Srxn1-GFP intensity median modified Z-score” value was -0.363 (inactive).
`NCCOB(c1ccccc1)c1ccccc1` [euspeclibcmpd2465] was tested, and the “Srxn1-GFP intensity median modified Z-score” value was 7.48 (active).
With `O=c1[nH]c(=O)n(C2C[C@H](O)[C@@H](CO)O2)cc1C(F)(F)F` (some centres not stated) [euspeclibcmpd660] the “Srxn1-GFP intensity median modified Z-score” value was 2.21 (active).
In the case of `C=C[C@@]1(C)CC(=O)[C@@]2(O)[C@](C)(O1)[C@@H](OC(C)=O)[C@@H](O)C1C(C)(C)CC[C@H](O)[C@@]12C` (some centres not stated) [euspeclibcmpd604], the “Srxn1-GFP intensity median modified Z-score” value is reported as -1.15 (inactive).
`CC(C)CCCC(C)C1CCC2C3CC(=O)C4C[C@@H](O)CC[C@]4(C)C3CC[C@]12C` (some centres not stated) [euspeclibcmpd2198] was tested, and the “Srxn1-GFP intensity median modified Z-score” value was -0.502 (inactive).
For `NC(=O)c1cc[n+](C=C2CSC3C(NC(=O)Cc4cccs4)C(=O)N3C2C(=O)O)cc1` (configuration not stated) [euspeclibcmpd1236], the “Srxn1-GFP intensity median modified Z-score” value was -0.488 (inactive).
With `CCN(CCCc1ccccc1)CCCc1ccccc1` [euspeclibcmpd16] the “Srxn1-GFP intensity median modified Z-score” value was 0.166 (inactive).
With `CCCCNc1ccc(C(=O)OCCOCCOCCOCCOCCOCCOCCOCCOCCOC)cc1` [euspeclibcmpd1214] the “Srxn1-GFP intensity median modified Z-score” value was 5.26 (active).
`Cc1cc2nc3c(=O)[nH]c(=O)nc-3n(C[C@@H](O)[C@@H](O)[C@@H](O)CO)c2cc1C` [euspeclibcmpd751] was tested, and the “Srxn1-GFP intensity median modified Z-score” value was -0.238 (inactive).
In the case of `O=c1c(-c2ccc(Br)cc2)coc2cc(O)ccc12`, the “Srxn1-GFP intensity median modified Z-score” value is reported as 0.373 (inactive).
`CC1=c2c(C)c(O)c(C(=O)O)c(O)c2=CO[C@@H]1C` [euspeclibcmpd1555] was tested, and the “Srxn1-GFP intensity median modified Z-score” value was 1.14 (inactive).
In the case of `C[C@@H]1CCC2[C@](C)(CO)[C@@H](O)CC[C@]2(C)[C@@]12CC[C@@](CO)(CCO)O2` (some centres not stated) [euspeclibcmpd1570], the “Srxn1-GFP intensity median modified Z-score” value is reported as -0.216 (inactive).
`CCOC(=O)C1=C(C)N=C(C)C(C(=O)OC)C1c1cccc([N+](=O)[O-])c1` (configuration not stated) [euspeclibcmpd494] was tested, and the “Srxn1-GFP intensity median modified Z-score” value was 0.225 (inactive).
In the case of `Cc1c(NS(=O)(=O)C(C)C)c(=O)n(-c2ccccc2)n1C`, the “Srxn1-GFP intensity median modified Z-score” value is reported as 1.19 (inactive).
For `CC(NCCc1ccc(O)cc1)C(O)c1ccc(O)cc1` (configuration not stated) [euspeclibcmpd402], the “Srxn1-GFP intensity median modified Z-score” value was 0.107 (inactive).
With `Cc1noc(C)c1S(=O)(=O)N1CCN(C(=O)C2=COCCO2)CC1` the “Srxn1-GFP intensity median modified Z-score” value was 1.2 (inactive).
With `c1ccc(C(c2ccccc2)(c2ccccc2)n2ccnc2)cc1` the “Srxn1-GFP intensity median modified Z-score” value was 1.95 (inactive).
In the case of `O=C(C=Cc1ccc(O)c(O)c1)OC(Cc1ccc(O)c(O)c1)C(=O)O` (configuration not stated) [euspeclibcmpd2083], the “Srxn1-GFP intensity median modified Z-score” value is reported as -0.529 (inactive).
In the case of `COc1ccc(CC(=O)c2ccc(O)cc2O)cc1` [euspeclibcmpd1699], the “Srxn1-GFP intensity median modified Z-score” value is reported as 1.77 (inactive).
In the case of `CC1(C)O[C@@H]2[C@@H](CO[C@@]3(COS(N)(=O)=O)OC(C)(C)O[C@@H]23)O1` [euspeclibcmpd870], the “Srxn1-GFP intensity median modified Z-score” value is reported as 0.206 (inactive).
For `NCCS(=O)(=O)O` [euspeclibcmpd625], the “Srxn1-GFP intensity median modified Z-score” value was -0.209 (inactive).
In the case of `O=C(Cc1c[nH]c2ccccc12)NCCc1c[nH]c2ccccc12`, the “Srxn1-GFP intensity median modified Z-score” value is reported as 1.76 (inactive).
In the case of `N=c1[nH]cnc(=Nc2ccc(Cl)cc2)[nH]1` [euspeclibcmpd2344], the “Srxn1-GFP intensity median modified Z-score” value is reported as 0.164 (inactive).
With `C=C(C)[C@@H]1CC[C@]2(C)CC[C@]3(C)[C@@H](CCC4[C@@]5(C)CC[C@H](O)C(C)(C)C5CC[C@]43C)C12` (stereo partly drawn) [euspeclibcmpd1455] the “Srxn1-GFP intensity median modified Z-score” value was -0.31 (inactive).
`CCCCCCCCCCCCCCCCOP(=O)(O)OCC[N+](C)(C)C` [euspeclibcmpd1120] was tested, and the “Srxn1-GFP intensity median modified Z-score” value was 1.47 (inactive).
In the case of `CCCCC(=O)Oc1ccccc1C(=O)O` [euspeclibcmpd1887], the “Srxn1-GFP intensity median modified Z-score” value is reported as 14.5 (active).
`O=C(O)c1cccnc1` [euspeclibcmpd2043] was tested, and the “Srxn1-GFP intensity median modified Z-score” value was -0.519 (inactive).
In the case of `COc1c(O)cccc1O` [euspeclibcmpd1665], the “Srxn1-GFP intensity median modified Z-score” value is reported as 3.35 (active).
With `CN[C@@H]1C(O)[C@@H](O[C@@H]2[C@@H](O)[C@H](O[C@H]3OC(CN)=CC[C@H]3N)[C@@H](N)C[C@H]2N)OC[C@]1(C)O` (some centres not stated) [euspeclibcmpd452] the “Srxn1-GFP intensity median modified Z-score” value was -0.626 (inactive).
For `O=C(N[C@@H](CO)[C@H](O)c1ccc([N+](=O)[O-])cc1)C(Cl)Cl` [euspeclibcmpd53], the “Srxn1-GFP intensity median modified Z-score” value was -0.347 (inactive).
In the case of `[O-][n+]1cccc(CO)c1` [euspeclibcmpd1263], the “Srxn1-GFP intensity median modified Z-score” value is reported as -0.263 (inactive).
In the case of `CCCCCCCCCCOc1cc2c(=O)c(C(=O)OCC)c[nH]c2cc1OCC` [euspeclibcmpd775], the “Srxn1-GFP intensity median modified Z-score” value is reported as 0 (inactive).
For `C=C1CC[C@H](O)C/C1=C/C=C1\CCC[C@]2(C)C([C@H](C)/C=C/[C@H](C)C(C)C)CC[C@@H]12` (stereo partly drawn) [euspeclibcmpd112], the “Srxn1-GFP intensity median modified Z-score” value was 2.55 (active).
`N=c1[nH]c2c(c(=O)[nH]1)N(C=O)C(CNc1ccc(C(=O)NC(CCC(=O)O)C(=O)O)cc1)CN2` (configuration not stated) [euspeclibcmpd2313] was tested, and the “Srxn1-GFP intensity median modified Z-score” value was -0.0509 (inactive).
In the case of `C[C@@H]1CC[C@@]2(OC1)O[C@H]1CC3C4CC[C@H]5C[C@@H](O)CC[C@]5(C)C4CC[C@]3(C)[C@H]1[C@@H]2C` (some centres not stated) [euspeclibcmpd2432], the “Srxn1-GFP intensity median modified Z-score” value is reported as -0.319 (inactive).
In the case of `C[C@H]1[C@H](OC(=O)CCC(=O)O)O[C@@H]2O[C@]3(C)CC[C@H]4[C@H](C)CC[C@@H]1[C@@]24OO3` [euspeclibcmpd985], the “Srxn1-GFP intensity median modified Z-score” value is reported as 11 (active).
With `Clc1ccc(CSC(Cn2ccnc2)c2ccc(Cl)cc2Cl)cc1` (configuration not stated) [euspeclibcmpd401] the “Srxn1-GFP intensity median modified Z-score” value was 22.5 (active).
